Screening data: PubChem, National Center for Advancing Translational Sciences (NCATS)
Sampled rows, rich in hits. Any-hit rate of the full collection: about 19%.
IL-1B inflam inh – blocks inflammasome-driven IL-1 beta release. THP-1 LPS/ATP IL-1B secretion, AlphaLISA, 16 h; hits give low values. activity change, % at 57.5 µM. hit rate 4.7% among 360,000; in the data active = activity change below about -50%; inconclusive = mostly about -30% to -49%
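Secreted IL-1B measured by AlphaLISA bead assay after 16 h compound exposure of THP-1 cells; compounds (final up to 57.5 uM) added 1 h before LPS (250 ng/mL) and ATP (1.25 mM) stimulation; lower signal means less secretion.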
DT40 TDP1 no CPT – qHTS for Inhibitors of human tyrosyl-DNA phosphodiesterase 1 (TDP1): qHTS in cells in absence of CPT | DT40 Tdp1-/- hTDP1 cells, no CPT, ATP luminescence, 48 h | Potency, µM (doses to about 46.2 µM), inactives show top-dose activity change, negative = growth inhibition, hits mostly inhibitors | hit rate 15% among 420,000 | AID 686978, 2013; note: potency is the fitted concentration of half-maximal effect; nearly all actives have a fitted effect of over 55% in size
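Readout: luminescence from CellTiter-Glo after 30 min in the dark at RT. Cells: DT40 Tdp1-/- with stable hTDP1, 400/well. Exposure: compounds alone, ≥48 hr, 37 °C.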
TDP1 cell CPT – DT40-hTDP1 cell growth loss with CPT; chicken DT40 Tdp1-/-;hTDP1 cells + 20 nM CPT, ATP luminescence, 48 h; Potency, µM (doses to about 46.2 µM), without a hit: top-dose activity change, negative = growth inhibition, actives largely listed as inhibitors; hit rate 12% among 420,000; AID 686979; note: potency is the fitted concentration of half-maximal effect; nearly all actives have a fitted effect of over 55% in size
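Chicken DT40 Tdp1-/- cells stably complemented with human TDP1 were seeded at 400 cells/well in medium containing 20 nM camptothecin, exposed to pin-transferred compounds, and grown at 37 °C for at least 48 hr. Viability was read as ATP luminescence.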
HT1080 IDH1KD tx – toxicity to HT-1080 IDH1 knockdown cells (counter line) | HT-1080 IDH1 knockdown viability, ATP luminescence, 48 h | Potency, µM (top dose mostly 46.1 µM), without a hit: at the highest dose activity, negative = toxicity, usual class: cytotoxic | hit rate 2% among 360,000;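 note: potency is the fitted concentration of half-maximal effect; 0% = DMSO wells and -100% = cell-free medium wells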
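Luminescent ATP read-out (CellTiter-Glo, 10 min at room temperature) after 48 h compound exposure at 37 °C gave viability of IDH1-knockdown HT-1080 cells. Activity was normalised to DMSO and cell-free wells, then fitted as concentration-response curves.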
HT1080-NT tox – kills 2HG-producing HT-1080-NT fibrosarcoma cells; HT-1080-NT fibrosarcoma viability, CellTiter-Glo ATP luminescence, 48 h; Potency, µM (series often up to 46.1 µM), for inactives: at the top dose activity, negative = less viability, usual class: cytotoxic; hit rate 1.6% among 360,000; AID 686970;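 note: NT is the 2HG producing partner of a matched IDH1 knockdown line; potency is the fitted concentration of half-maximal effect; 0% = DMSO-treated cells and -100% = media-only wells without cells; nearly all actives have a fitted effect of over 55% in size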
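750 cells/well, RPMI + 5% FBS; 2 h settle, compound pin-transfer, 48 h at 37 degrees C. CellTiter-Glo 10 min RT, luminescence. Normalized to DMSO and media-only wells.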
* hit, by the source's call; u = inconclusive; x = no result shown; ! = a repeat was not active. Unless noted, calls come from the whole dose curve; as a rule, active = well fitted curve in the direction sought with a large enough effect; inconclusive = small, poorly fitted or top-dose-only effect, or another doubt; inactive = no such curve, though single readings can be large; an effect the other way counts as inactive or inconclusive. Unless noted, % is set by controls: 0 for no effect and ±100 for the full control effect.

SMILES	IL-1B inflam inh	DT40 TDP1 no CPT	TDP1 cell CPT	HT1080 IDH1KD tx	HT1080-NT tox
COc1ccc(S(=O)(=O)NC2CCCCC2)cc1-n1cnnn1	30	21µM*	-12%	-2%	-2%
O=C(NC1CCCCC1)c1cc(S(=O)(=O)N2CCCCC2)ccc1N1CCOCC1	10	-24%	-17%	0%	0%
COC(=O)/C=C1\OC(C2CC2)c2ccccc21 (configuration not stated)	17	16µM*	8.2µM*	9%	7%
Nc1[nH]c(C(=O)c2ccccc2)c(-c2cccnc2)c1C(=O)NC1CCCCC1	-15	u	-11%	6%	13%
COc1ccc(CCNC(=O)c2cccnc2)cc1OC	36	-14%	0%	5%	12%
CCn1c2ccccc2c2cc(/C=C(/C#N)C(N)=S)ccc21	8	16µM*	u	-16%	-17%
O=C(CSCc1ccccc1Cl)NCCSc1ccccn1	5	-7%	5%	-2%	-1%
CCCCCN(C(=O)CCC(=O)OCc1ccccc1C(F)(F)F)c1c(N)n(CCCC)c(=O)[nH]c1=O	u	-26%	u	-18%	-14%
Cc1ccc(-c2nc3ccccc3s2)cc1S(=O)(=O)N1CCOCC1	0	u	u	18µM*	-40%
CN(C)CCN(Cc1cc2cc3c(cc2[nH]c1=O)OCO3)C(=S)NCc1ccco1	0	-23%	-26%	8%	6%
Cc1cc(C)c(NC(=O)COC(=O)C2CCCCC2)c(C)c1	-15	2%	9%	-2%	-5%
Cc1cc(=O)c2c(O)c3c(O)cc(=O)c4c3c3c(cc(O)c1c23)C(C)(C)C=4O	x	0.73µM*	1µM*!	x	x
CCN1CCc2c(sc(-n3cccc3)c2C(C)NC(=O)Nc2ccc(C(=O)OC)cc2)C1 (configuration not stated)	x	18µM*	18µM*	x	x
O=C(Nc1nnc(-c2cccs2)o1)c1cccc(Oc2ccccc2)c1	27	7.3µM*	10µM*	u	u
OC(c1cccc(F)c1)c1ncc(-c2ccc(Oc3ccccc3)cc2)[nH]1 (configuration not stated)	-23	u	u	u	16µM*
O=C(Nc1ccc(N2CCN(C(=O)c3cccs3)CC2)cc1)c1cccnc1	-52*	u	u	23%	24%
COc1ccc(NC(=O)C(C)(C)Oc2ccc(Cl)cc2)cn1	-2	10%	-3%	5%	9%
CC(=O)N1c2ccc(S(=O)(=O)NCCc3ccc(Cl)cc3)cc2CC1C (configuration not stated)	8	u	u	-8%	-23%
CC(C)NCC(=O)Nc1c2c(nc3ccccc13)CCC2	27	-12%	-23%	-15%	-8%
O=C(O)c1nc2cc(Cl)c(Cl)cc2[nH]c1=O	x	-3%	6%	x	x
CC1(C)N=C(N)N=C(N)N1c1ccc(OCC(=O)N2CCOCC2)c(Cl)c1	2	0.37µM*	0.41µM*	0.13µM*	0.52µM*
Cc1ccc(C(=O)N2C(=O)c3cccc(N)c3C2=O)o1	8	-3%	1%	10%	25%
Cc1ccnc(NS(=O)(=O)c2ccc(NC(=O)C3COc4ccccc4O3)cc2)n1 (configuration not stated)	-5	u	u	-11%	-1%
COc1ccc(-c2nnc(SCC(=O)N3CCc4ccccc43)o2)cc1OC	x	-1%	3%	x	x
O=C(Cn1ncc2c1-c1ccccc1OC2)N1CCN(c2ccccc2F)CC1	x	18µM*	u	x	x
SMILES	IL-1B inflam inh	DT40 TDP1 no CPT	TDP1 cell CPT	HT1080 IDH1KD tx	HT1080-NT tox
O=C(/C=C/c1ccc(-c2ccccc2[N+](=O)[O-])o1)c1ccccc1	-67*	23µM*	u	-26%	-28%
C[N+]1(CC(=O)c2ccc(Cl)c(Cl)c2)CCOCC1	x	-1%	-2%	x	x
CCOC(=O)CSc1nc2ccc(NC(=O)c3cccc(F)c3)cc2s1	x	-27%	-21%	x	x
NS(=O)(=O)c1ccc(N/N=C/c2cn(-c3ccccc3)nc2-c2ccccc2)c([N+](=O)[O-])c1	-78*	12µM*	4.1µM*	-14%	-9%
COc1ccc(-c2cc(CNc3nc(NCc4ccccc4OC)nc4ccsc34)on2)cc1	0	26µM*	16µM*	15µM*	18µM*
Cn1ccsc1=NC(=O)c1ccc([N+](=O)[O-])o1	-29	u	18µM*	-21%	-19%
COc1ccc(CCNC(=O)c2cc(C)oc2C)cc1OC	-14	u	6%	15%	14%
CN(C(=O)CSc1nc(-c2ccc(C(C)(C)C)cc2)c(C#N)c(=O)[nH]1)C1CCCCC1	0	11%	-6%	-18%	-16%
CCCc1nc2c(Cl)cc(C(F)(F)F)cn2c1Cc1ccc(OC)cc1C	44	16µM*	21µM*	-12%	-25%
c1ccc(-c2n[nH]c(-c3ccccn3)n2)cc1	-12	u	u	5.8µM*	8.2µM*
Cc1cc(C)n2nc(/C(C#N)=C/c3ccccn3)c(C#N)c2n1	-98*	9.2µM*	u	-9%	-11%
CCCCN(CCCC)C(=O)C1CCN(S(=O)(=O)c2cccc3nsnc23)CC1	x	26µM*	16µM*	x	x
O=C(NCc1ccccc1)c1cccc(COc2ccc(Cl)cc2)c1	u	u	-14%	-14%	-12%
COc1ccc(CCN(C)Cc2c(O)ccc3cc(Br)ccc23)cc1OC	-94*	-23%	u	-14%	-15%
Cc1ccccc1OCCC(=O)N1CCN(S(=O)(=O)c2ccc(Cl)cc2)CC1	-17	-1%	-9%	-16%	-2%
O=C(CS(=O)(=O)c1cccc2nsnc12)N1CCN(c2ccccc2F)CC1	x	-21%	-17%	x	x
COc1ccc(CCNC(=O)c2ccc3c(c2)c(C)c(C)n3Cc2ccc(F)cc2)c(OC)c1OC	x	23µM*	18µM*	x	x
C=Cc1ccc(CC2(C)C(=O)Nc3ccc(-c4cccnc4)cc32)cc1 (configuration not stated)	60	4.6µM*	u	-20%	u
